In ChEMBL document CHEMBL1961873, “Compounds: GSK PKIS; Assays: Nanosyn kinase panel” (2012):
“And” between values parts separate entries of the source, which are not always exact repeats. Identical values can stand only once.

What was measured:
[1] = molecular target: T1, Serine/threonine-protein kinase Nek9 (Homo sapiens) (UniProt Q8TD19); settings: at 1 µM;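 note: each value is a mean percent inhibition of NEK9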
T1 sequence (whole entry): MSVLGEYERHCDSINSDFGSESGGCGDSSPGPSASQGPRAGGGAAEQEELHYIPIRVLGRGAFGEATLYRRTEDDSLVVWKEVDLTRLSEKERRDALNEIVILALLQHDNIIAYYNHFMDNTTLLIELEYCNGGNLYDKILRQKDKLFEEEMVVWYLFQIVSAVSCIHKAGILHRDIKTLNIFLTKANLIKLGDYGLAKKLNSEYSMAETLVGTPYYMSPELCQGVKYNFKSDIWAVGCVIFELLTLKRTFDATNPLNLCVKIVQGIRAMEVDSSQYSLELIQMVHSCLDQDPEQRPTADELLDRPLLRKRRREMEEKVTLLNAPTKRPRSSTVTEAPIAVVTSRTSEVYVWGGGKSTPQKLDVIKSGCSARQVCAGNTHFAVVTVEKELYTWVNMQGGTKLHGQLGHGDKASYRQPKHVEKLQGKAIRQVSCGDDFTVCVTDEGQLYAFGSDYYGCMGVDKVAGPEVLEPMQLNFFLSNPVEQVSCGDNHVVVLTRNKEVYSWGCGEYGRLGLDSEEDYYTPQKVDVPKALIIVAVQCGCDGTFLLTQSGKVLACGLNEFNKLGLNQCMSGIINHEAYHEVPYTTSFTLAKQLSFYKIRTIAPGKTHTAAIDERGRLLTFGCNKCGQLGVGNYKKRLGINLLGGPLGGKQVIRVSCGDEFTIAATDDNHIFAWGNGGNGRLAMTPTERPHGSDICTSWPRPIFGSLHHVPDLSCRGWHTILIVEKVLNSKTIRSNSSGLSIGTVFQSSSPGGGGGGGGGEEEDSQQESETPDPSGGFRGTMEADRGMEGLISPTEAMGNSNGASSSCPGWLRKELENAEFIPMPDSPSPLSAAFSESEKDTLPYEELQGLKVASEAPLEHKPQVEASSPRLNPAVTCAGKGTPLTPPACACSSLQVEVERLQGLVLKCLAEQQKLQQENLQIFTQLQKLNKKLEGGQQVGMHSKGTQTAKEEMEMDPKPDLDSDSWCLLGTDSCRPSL

[2] = molecular target: Serine/threonine-protein kinase PLK1 (Homo sapiens) (UniProt P53350); settings: at 0.1 µM
[3] = molecular target: Serine/threonine-protein kinase PLK1 (Homo sapiens) (UniProt P53350); settings: at 1 µM
[4] = molecular target: T2, Dual specificity protein kinase TTK (Homo sapiens) (UniProt P33981); settings: at 0.1 µM
T2 sequence (whole entry): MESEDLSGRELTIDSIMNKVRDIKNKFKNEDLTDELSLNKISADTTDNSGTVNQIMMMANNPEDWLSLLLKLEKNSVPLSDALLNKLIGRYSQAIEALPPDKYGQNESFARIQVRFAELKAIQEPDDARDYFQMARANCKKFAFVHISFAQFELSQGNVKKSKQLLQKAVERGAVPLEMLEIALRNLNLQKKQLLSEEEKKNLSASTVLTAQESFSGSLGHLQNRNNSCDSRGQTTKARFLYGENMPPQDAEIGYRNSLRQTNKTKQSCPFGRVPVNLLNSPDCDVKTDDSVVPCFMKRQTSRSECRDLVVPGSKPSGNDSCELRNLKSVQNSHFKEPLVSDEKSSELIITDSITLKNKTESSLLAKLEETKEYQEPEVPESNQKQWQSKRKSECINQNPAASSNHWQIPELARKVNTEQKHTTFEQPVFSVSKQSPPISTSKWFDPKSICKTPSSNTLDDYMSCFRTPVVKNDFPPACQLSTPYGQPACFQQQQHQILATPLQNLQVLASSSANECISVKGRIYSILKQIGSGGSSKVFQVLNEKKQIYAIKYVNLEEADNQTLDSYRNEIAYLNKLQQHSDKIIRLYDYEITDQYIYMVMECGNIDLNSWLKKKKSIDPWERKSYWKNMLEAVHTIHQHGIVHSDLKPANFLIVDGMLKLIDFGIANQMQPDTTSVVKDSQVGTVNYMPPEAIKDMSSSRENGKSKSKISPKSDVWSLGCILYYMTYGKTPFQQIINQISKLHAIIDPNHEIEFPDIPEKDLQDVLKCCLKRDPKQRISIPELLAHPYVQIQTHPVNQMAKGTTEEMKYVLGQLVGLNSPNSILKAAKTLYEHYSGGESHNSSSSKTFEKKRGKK

[5] = tested on: T3, Receptor-type tyrosine-protein kinase FLT3 (Homo sapiens), P36888 [D835Y]; settings: at 1 µM
T3 sequence (whole entry): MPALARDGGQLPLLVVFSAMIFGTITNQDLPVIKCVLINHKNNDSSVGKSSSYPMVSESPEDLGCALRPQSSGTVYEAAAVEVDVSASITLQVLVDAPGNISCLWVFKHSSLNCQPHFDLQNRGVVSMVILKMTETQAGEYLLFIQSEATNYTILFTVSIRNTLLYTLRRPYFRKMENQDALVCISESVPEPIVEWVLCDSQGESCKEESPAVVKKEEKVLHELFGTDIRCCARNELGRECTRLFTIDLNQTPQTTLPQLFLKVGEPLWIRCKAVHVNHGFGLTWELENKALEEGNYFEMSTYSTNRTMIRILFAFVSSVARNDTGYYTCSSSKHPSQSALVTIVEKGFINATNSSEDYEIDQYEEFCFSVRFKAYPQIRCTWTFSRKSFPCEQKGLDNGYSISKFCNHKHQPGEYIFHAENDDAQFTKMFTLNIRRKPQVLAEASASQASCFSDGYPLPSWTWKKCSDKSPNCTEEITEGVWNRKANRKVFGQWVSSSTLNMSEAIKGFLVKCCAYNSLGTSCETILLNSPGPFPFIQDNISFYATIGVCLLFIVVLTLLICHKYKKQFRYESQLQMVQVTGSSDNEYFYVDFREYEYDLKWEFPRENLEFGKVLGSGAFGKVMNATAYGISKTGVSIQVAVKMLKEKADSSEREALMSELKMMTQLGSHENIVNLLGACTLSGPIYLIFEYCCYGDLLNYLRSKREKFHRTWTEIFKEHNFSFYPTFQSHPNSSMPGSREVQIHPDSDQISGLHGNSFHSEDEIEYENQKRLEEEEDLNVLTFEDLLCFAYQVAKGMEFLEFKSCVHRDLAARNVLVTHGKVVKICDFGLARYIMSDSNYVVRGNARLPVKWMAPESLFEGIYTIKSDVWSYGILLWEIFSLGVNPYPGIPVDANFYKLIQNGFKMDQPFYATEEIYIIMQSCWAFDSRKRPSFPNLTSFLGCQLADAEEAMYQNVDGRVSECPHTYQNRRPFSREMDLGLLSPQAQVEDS

[6] = molecular target: Vascular endothelial growth factor receptor 3 (Homo sapiens) (UniProt P35916); settings: at 0.1 µM
[7] = molecular target: Vascular endothelial growth factor receptor 3 (Homo sapiens) (UniProt P35916); settings: at 1 µM
[8] = molecular target: Macrophage colony-stimulating factor 1 receptor (Homo sapiens) (UniProt P07333); settings: at 0.1 µM
[9] = molecular target: Macrophage colony-stimulating factor 1 receptor (Homo sapiens) (UniProt P07333); settings: at 1 µM
[10] = molecular target: Tyrosine-protein kinase Fyn (Homo sapiens) (UniProt P06241); settings: at 0.1 µM
[11] = molecular target: Tyrosine-protein kinase Fyn (Homo sapiens) (UniProt P06241); settings: at 1 µM
[12] = molecular target: Tyrosine-protein kinase HCK (Homo sapiens) (UniProt P08631); settings: at 0.1 µM
[13] = molecular target: Tyrosine-protein kinase HCK (Homo sapiens) (UniProt P08631); settings: at 1 µM
[14] = molecular target: Insulin-like growth factor 1 receptor (Homo sapiens) (UniProt P08069); settings: at 0.1 µM
[15] = molecular target: Insulin-like growth factor 1 receptor (Homo sapiens) (UniProt P08069); settings: at 1 µM
[16] = molecular target: Insulin receptor (Homo sapiens) (UniProt P06213); settings: at 0.1 µM
[17] = molecular target: Insulin receptor (Homo sapiens) (UniProt P06213); settings: at 1 µM
[18] = molecular target: Insulin receptor-related protein (Homo sapiens) (UniProt P14616); settings: at 0.1 µM
[19] = molecular target: Insulin receptor-related protein (Homo sapiens) (UniProt P14616); settings: at 1 µM
[20] = molecular target: T4, Tyrosine-protein kinase ITK/TSK (Homo sapiens) (UniProt Q08881); settings: at 0.1 µM;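 note: mean percent inhibition of ITK from the GSK PKIS screen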
T4 sequence (whole entry): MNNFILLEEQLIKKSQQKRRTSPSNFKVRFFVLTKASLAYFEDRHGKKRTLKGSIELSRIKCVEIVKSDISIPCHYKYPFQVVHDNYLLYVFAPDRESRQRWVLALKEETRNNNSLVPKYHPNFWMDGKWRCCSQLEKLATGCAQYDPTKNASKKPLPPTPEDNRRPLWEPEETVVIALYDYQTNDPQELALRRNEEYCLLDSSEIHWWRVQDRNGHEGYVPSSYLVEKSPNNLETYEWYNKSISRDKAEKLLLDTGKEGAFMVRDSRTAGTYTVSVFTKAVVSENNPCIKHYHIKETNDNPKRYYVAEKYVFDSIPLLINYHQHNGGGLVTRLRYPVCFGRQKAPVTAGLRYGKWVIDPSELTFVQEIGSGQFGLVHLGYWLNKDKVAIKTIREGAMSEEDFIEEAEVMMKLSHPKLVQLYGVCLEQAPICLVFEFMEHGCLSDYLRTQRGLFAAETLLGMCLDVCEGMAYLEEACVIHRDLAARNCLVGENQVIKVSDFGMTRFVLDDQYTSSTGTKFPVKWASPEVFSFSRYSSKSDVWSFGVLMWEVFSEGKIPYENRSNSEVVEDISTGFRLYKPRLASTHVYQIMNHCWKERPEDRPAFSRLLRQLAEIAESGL

Insulin receptor-related protein (Homo sapiens), sequence (P14616 27-742 limits assumed): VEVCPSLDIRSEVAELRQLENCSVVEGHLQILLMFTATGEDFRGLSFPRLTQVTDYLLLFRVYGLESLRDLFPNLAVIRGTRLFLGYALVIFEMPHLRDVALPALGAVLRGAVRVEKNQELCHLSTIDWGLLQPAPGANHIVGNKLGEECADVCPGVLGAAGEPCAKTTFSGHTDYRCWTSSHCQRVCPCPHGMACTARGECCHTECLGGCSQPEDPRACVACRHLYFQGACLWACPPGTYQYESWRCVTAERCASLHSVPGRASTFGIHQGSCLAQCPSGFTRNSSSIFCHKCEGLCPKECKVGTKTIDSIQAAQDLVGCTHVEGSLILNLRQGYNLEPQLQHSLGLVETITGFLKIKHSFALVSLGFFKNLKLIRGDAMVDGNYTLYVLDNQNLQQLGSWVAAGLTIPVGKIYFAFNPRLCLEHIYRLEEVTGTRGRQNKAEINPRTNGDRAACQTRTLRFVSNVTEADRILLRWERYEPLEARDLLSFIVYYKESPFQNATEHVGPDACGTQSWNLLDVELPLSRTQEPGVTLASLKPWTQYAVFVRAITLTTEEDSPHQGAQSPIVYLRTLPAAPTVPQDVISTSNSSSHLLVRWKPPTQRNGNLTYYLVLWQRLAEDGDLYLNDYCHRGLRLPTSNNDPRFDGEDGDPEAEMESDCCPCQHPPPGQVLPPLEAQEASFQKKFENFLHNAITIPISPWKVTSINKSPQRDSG
Insulin receptor-related protein (Homo sapiens), sequence (P14616 747-1297 limits assumed): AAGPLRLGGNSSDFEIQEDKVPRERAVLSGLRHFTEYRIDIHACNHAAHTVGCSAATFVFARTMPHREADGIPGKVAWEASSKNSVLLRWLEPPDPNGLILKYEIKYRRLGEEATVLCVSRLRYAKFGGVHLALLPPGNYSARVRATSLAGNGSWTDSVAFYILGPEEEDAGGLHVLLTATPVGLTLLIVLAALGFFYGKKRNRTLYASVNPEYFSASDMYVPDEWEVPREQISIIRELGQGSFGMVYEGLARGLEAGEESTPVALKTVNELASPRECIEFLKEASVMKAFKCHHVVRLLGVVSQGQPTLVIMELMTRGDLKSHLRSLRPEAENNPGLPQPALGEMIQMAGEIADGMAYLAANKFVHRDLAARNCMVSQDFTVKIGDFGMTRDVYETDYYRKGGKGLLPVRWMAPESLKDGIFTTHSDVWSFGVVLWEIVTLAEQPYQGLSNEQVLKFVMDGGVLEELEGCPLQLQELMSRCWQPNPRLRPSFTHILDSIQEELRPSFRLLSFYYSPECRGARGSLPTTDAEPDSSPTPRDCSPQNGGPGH
Macrophage colony-stimulating factor 1 receptor (Homo sapiens), sequence (P07333 whole entry): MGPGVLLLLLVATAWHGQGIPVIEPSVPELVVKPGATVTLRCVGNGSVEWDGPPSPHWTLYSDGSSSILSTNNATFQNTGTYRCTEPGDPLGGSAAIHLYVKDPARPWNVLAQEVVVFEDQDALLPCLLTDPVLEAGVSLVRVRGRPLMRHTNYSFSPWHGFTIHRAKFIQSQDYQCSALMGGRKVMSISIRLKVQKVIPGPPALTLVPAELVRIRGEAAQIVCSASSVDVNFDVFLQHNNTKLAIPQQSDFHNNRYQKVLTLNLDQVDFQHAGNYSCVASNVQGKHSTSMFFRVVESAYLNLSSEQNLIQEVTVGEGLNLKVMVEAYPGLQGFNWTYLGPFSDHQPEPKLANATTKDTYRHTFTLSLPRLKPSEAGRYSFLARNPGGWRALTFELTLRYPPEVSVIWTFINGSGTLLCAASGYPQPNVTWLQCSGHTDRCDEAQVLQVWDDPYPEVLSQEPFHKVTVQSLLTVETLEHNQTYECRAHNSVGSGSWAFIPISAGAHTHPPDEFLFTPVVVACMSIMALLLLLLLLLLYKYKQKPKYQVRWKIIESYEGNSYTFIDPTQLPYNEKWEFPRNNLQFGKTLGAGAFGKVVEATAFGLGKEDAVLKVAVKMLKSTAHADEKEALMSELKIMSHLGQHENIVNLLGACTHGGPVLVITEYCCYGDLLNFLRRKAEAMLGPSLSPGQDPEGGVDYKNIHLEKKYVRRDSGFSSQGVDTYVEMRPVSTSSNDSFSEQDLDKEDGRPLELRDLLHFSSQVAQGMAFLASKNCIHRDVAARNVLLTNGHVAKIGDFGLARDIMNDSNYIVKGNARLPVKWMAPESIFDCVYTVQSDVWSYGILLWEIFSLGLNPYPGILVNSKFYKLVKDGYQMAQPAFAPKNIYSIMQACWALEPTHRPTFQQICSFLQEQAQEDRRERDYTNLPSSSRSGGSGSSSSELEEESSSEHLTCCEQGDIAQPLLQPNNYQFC
Tyrosine-protein kinase Fyn (Homo sapiens), sequence (P06241 2-537 limits assumed): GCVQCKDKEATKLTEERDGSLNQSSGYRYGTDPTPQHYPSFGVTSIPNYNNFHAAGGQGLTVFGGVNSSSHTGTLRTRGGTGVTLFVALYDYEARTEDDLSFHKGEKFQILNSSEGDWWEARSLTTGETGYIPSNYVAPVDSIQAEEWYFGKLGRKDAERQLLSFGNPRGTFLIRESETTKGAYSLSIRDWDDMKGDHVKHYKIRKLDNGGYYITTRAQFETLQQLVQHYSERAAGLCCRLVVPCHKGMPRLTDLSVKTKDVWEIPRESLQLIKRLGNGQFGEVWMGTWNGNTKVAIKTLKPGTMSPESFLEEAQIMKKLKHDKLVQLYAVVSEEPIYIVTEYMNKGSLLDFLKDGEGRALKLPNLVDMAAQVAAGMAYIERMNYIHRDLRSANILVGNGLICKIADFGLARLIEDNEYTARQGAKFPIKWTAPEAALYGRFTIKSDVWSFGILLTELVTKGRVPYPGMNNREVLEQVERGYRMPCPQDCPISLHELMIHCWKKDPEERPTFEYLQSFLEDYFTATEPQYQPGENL
Insulin-like growth factor 1 receptor (Homo sapiens), sequence (P08069 31-736 limits assumed): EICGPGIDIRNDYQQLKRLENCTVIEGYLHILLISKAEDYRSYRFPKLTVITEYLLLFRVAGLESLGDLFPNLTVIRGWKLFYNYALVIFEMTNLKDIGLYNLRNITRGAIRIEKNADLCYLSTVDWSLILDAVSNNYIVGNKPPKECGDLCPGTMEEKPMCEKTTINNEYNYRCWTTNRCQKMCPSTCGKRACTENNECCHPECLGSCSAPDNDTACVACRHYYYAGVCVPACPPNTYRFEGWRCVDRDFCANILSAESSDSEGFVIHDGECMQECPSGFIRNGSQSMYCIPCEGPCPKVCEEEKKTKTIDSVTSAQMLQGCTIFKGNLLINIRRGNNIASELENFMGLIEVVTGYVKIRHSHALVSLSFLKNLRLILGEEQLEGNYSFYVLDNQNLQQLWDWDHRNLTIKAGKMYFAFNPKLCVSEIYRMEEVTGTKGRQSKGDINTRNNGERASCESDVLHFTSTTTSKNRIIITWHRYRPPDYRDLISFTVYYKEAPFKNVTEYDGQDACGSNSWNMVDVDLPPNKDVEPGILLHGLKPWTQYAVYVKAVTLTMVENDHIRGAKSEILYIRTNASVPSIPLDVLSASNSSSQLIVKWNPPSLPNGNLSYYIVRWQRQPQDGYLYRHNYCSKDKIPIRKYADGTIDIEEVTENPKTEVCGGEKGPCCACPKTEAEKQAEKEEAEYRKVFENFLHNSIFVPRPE
Insulin-like growth factor 1 receptor (Homo sapiens), sequence (P08069 741-1367 limits assumed): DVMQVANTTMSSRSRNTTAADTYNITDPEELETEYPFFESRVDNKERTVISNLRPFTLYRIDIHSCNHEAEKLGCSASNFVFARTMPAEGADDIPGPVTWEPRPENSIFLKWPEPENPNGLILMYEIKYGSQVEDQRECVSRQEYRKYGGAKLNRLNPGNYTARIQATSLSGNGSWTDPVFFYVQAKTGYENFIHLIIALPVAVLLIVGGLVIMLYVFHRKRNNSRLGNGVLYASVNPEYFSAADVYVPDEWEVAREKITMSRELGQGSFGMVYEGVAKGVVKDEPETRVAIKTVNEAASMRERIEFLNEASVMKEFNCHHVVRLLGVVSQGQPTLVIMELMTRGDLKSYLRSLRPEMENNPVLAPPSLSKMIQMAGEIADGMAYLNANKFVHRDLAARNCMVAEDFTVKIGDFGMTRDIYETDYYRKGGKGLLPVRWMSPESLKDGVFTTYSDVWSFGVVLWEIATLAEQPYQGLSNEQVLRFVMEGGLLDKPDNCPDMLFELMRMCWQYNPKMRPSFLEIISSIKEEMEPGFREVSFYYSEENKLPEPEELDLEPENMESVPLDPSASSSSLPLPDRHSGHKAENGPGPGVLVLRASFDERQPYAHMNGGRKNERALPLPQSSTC
Serine/threonine-protein kinase PLK1 (Homo sapiens), sequence (P53350 whole entry): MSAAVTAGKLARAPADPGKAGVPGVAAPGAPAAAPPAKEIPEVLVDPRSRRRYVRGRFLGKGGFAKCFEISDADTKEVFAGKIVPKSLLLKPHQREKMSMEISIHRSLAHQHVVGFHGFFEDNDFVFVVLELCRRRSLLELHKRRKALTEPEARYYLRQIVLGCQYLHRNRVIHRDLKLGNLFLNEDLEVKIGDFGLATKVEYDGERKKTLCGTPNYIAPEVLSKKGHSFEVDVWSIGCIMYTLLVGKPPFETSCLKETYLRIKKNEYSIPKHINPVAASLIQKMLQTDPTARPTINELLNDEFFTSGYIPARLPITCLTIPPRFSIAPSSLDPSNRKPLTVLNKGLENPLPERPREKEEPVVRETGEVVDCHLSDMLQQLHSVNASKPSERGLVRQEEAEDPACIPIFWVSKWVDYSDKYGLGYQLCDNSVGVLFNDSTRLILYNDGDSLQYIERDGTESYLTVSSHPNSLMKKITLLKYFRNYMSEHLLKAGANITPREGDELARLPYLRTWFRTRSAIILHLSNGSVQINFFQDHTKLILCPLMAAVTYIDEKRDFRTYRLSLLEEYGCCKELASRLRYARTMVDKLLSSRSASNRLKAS

Row | Compound | inhibition [1] | inhibition [2] | inhibition [3] | inhibition [4] | inhibition [5] | inhibition [6] | inhibition [7] | inhibition [8] | inhibition [9] | inhibition [10] | inhibition [11] | inhibition [12] | inhibition [13] | inhibition [14] | inhibition [15] | inhibition [16] | inhibition [17] | inhibition [18] | inhibition [19] | inhibition [20]
1 | CN1CCN(Cc2ccc(-c3cc4ncnc(Nc5ccc(OCc6cccc(F)c6)c(Cl)c5)c4s3)o2)CC1 | 5.83% and 18% | 3.39% and 1.18% | 2.38% and 4.14% | 6.58% and 12.2% | -2.05% and 1.99% | 2.97% and 4.96% | 3.14% and 8.22% | 3.64% and 7.74% | 27.9% and 35.8% | 2.24% and 2.04% | 9.29% and 9.99% | 3.14% and 4.38% | 7.61% and 13.1% | -0.2% and 3.7% | 1.01% and 6.72% | 2.51% and 7.21% | 3.07% and 7.9% | 1.81% and 2.44% | 3.22% and 4.36% | 1.02% and 2.31%
2 | CN1CCC(C(=O)Nc2n[nH]c3nc(-c4ccc(O)cc4)c(Br)cc23)CC1 | 13.7% and 6.47% | 6% and 2.01% | 2.87% and 3.17% | 16.1% and 0.86% | 1.05% and 6.99% | -8.86% and 1.93% | 2.2% | -1.7% and 0.14% | 0.92% and 5.04% | 0.13% and 0.97% | 2.18% and 4.52% | 3.06% and 2.78% | 6.08% and 4.64% | -4.96% and 3.55% | -5.49% and 3.41% | 5.36% and 4.34% | 4.73% and 6.55% | 2.54% and -0.17% | 2.5% and 1.64% | -2.09% and 0.57%
3 | COc1cc(Nc2ncc(-c3ccccc3)o2)cc(OC)c1 | 7.35% | 4.62% | 2.5% | 10% | 36.7% | 1.25% | 9.4% | 14.5% | 56.3% | 2.7% | 26.5% | 8.41% | 19.9% | -0.03% | 4.18% | 1.03% | 5.64% | 2.92% | 2.43% | -0.12%
